Bioassay records: PubChem BioAssay, Broad Institute
Shown are actives, neighbours in structure and some others; about 6.8% of the full set was active somewhere.
T cruzi growth-1 – T. cruzi intracellular proliferation inhibitors, primary screen, cell-based, beta-gal Tulahuen parasites, NIH3T3 host, luminescence; AID 624255, 2012; inhibition, % at 8.34 µM; T. cruzi beta-gal in NIH3T3, GalScreen luminescence, 90 h; 77,000 tested, 5.9% active;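 active = mean inhibition above about 93%, with at least 55% of replicates each passing it, limit read from the data, passing the limit was not always enough; inconclusive = only one of those two conditions holds; inactive = neither condition holds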
Pf Dd2 growth – P. falciparum Dd2 growth inhibitors, primary screen, SYBR Green fluorescence, single dose replicates | 72 h; stronger effect = lower value | activity change, % at 10 µM | 94,000 tested, 2.3% active; in the data active = activity change below about -80%; inconclusive = no clear call, values can overlap the other calls
C diff HTS – C. difficile growth inhibitors, primary screen, HTS | growth activity, negative = inhibition, % at 16 µg/mL (by protocol) | Clostridium difficile clinical isolate growth, OD600, 24 h; stronger effect = lower value | 86,000 tested, 0.25% active;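 active = mean growth activity at or below -80% and every replicate also at or below -80%; inconclusive = mean at or below -80% but some replicate above -80%; inactive = mean growth activity above -80%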;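 also: 0% = DMSO wells and -100% = levofloxacin 16 µg/mL wells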
T cruzi growth-2 – T. cruzi intracellular proliferation inhibitors, confirmation, cell-based, NIH3T3 host, beta-gal parasite, luminescence, cherry-pick. shares compounds with T cruzi growth-1. T. cruzi beta-gal in NIH3T3, GalScreen luminescence, 90 h. inhibition, % at 8.35 µM. 5,600 tested, 72% active;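 active = mean replicate inhibition above about 95% and at least 55% of replicates individually reaching it, limit read from the data; inconclusive = only one of the two criteria is met; inactive = neither criterion is met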
T cruzi growth-3 – inhibitors of intracellular T. cruzi replication, confirmation, NIH3T3 host cells, beta-gal parasites, cherry-pick, set 2 | 5,600 tested, 21% active | inhibition, % at 2.09 µM | shares compounds with T cruzi growth-1 | T. cruzi beta-gal in NIH3T3, GalScreen luminescence, 90 h | AID 651740, 2012;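 active = mean inhibition above about 95%, with at least 55% of replicates also reaching it, limit read from the data; inconclusive = meets just one of the two conditions; inactive = meets neither condition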;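 also: plate controls were neutral control median for no effect and positive control median for full effect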
3T3 cytotox – cytotoxicity in mouse NIH/3T3 fibroblasts, confirmation, cytotoxicity control for T. cruzi proliferation inhibitor project, cell-based, cherry-pick, single point | shares compounds with T cruzi growth-1 | NIH/3T3 viability, CellTiter-Glo ATP luminescence, 90 h | cytotoxicity (signal decrease), % at 8.35 µM | 5,600 tested, 14% active | AID 651742, 2012;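 active = mean signal decrease across replicates above about 35% based on untreated-well scatter, with enough replicates individually passing, limit read from the data; inconclusive = no rule stated though some were filed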;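 also: 0% = median of neutral control wells and 100% = median of positive control wells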
3T3 cytotox 2 – NIH/3T3 fibroblast cytotoxicity, confirmation, cytotoxicity control, cell-based, cherry-pick, single point, set 2. inhibition, % at 24.9 µM. shares compounds with T cruzi growth-1. NIH/3T3 viability, CellTiter-Glo ATP luminescence, 90 h. 5,600 tested, 56% active;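 active = mean loss of cell viability signal at or above a set limit, and enough replicates individually reaching it; inconclusive = meets only the mean limit or only the replicate share; inactive = meets neither condition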;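 also: 0% = median of neutral control wells and 100% = median of positive control wells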
Active calls of the source: *; ? = inconclusive; · = not tested or not shown.

SMILES	T cruzi growth-1	Pf Dd2 growth	C diff HTS	T cruzi growth-2	T cruzi growth-3	3T3 cytotox	3T3 cytotox 2
COc1ccc2c3c(n(C)c2c1)[C@H](CO)N(C)CC31CCN(S(=O)(=O)c2cn(C)cn2)CC1	·	-11.9	·	·	·	·	·
C[C@H]1CN([C@@H](C)CO)C(=O)c2c(c3ccccc3n2C)-c2ccccc2CO[C@@H]1CN(C)S(=O)(=O)c1cn(C)cn1	64.6	-20.7	2.3	·	·	·	·
CCCNC(=O)N1[C@H](C#N)[C@H](c2ccc(-c3cccc(OC)c3)cc2)[C@@H]1CO	98.8*	?	14.3	89.6	112.4*	-27.8	39.9*
C[C@H](CO)N1C[C@H](C)[C@@H](CN(C)Cc2ccc3c(c2)OCO3)Oc2c(NC(=O)c3cnccn3)cccc2C1=O	35.4	-9.7	2.0	·	·	·	·
COc1ccccc1CN1[C@@H]2c3ccc(C4=CCCC4)c(=O)n3C[C@H]1[C@H](CO)[C@H]2C(=O)N(C)C	142.0*	·	0.0	73.9	11.9	7.5	38.4*
COC(=O)C[C@H]1CC[C@H]2[C@H](COc3ccc(NC(=O)Nc4ccc(Cl)cc4)cc3C(=O)N2C)O1	110.1*	8.2	9.9	103.1*	114.4*	33.7	33.5*
COC(=O)[C@@H]1[C@@H](CO)[C@@H]2Cn3c(ccc(-c4cccc(F)c4)c3=O)[C@@H]2N1S(C)(=O)=O	10.7	·	1.2	·	·	·	·
COc1ccc(NC(=O)Nc2cccc3c2O[C@@H](CN(C)S(=O)(=O)c2cccs2)[C@@H](C)CN([C@@H](C)CO)C3=O)cc1	41.9	9.2	16.9	·	·	·	·
CC(C)C#Cc1ccc2c(c1)O[C@@H](CN(C)CC1CCOCC1)[C@H](C)CN([C@@H](C)CO)S2(=O)=O	86.3	-51.7	-4.1	·	·	·	·
COc1ccc(S(=O)(=O)N(C)C[C@H]2OCCCC[C@@H](C)Oc3ccc(NC(=O)Nc4ccccc4)cc3C(=O)N([C@H](C)CO)C[C@@H]2C)cc1	-53.2	-8.9	1.4	·	·	·	·
CCC(=O)N1CC(=O)N2[C@H](CO)[C@@H](c3ccc(C#Cc4cccc(OC)c4)cc3)[C@@H]2C1	·	-17.9	-10.5	·	·	·	·
CN(C)CC(=O)N1CCCCN2[C@H](CO)[C@@H](c3ccc(-c4cccnc4)cc3)[C@H]2C1	57.4	-65.7	6.2	·	·	·	·
CS(=O)(=O)N1[C@H](C#N)[C@H](c2ccc(-c3ccccc3F)cc2)[C@@H]1CO	7.1	25.2	5.9	·	·	·	·
CO[C@H]1CN(C)C(=O)c2cc(NS(=O)(=O)c3cccc(F)c3)ccc2OC[C@H](C)N(Cc2cc(F)ccc2F)C[C@H]1C	114.7*	-24.4	11.2	108.1*	73.8	-17.6	105.3*
C[C@@H]1CN([C@@H](C)CO)C(=O)c2cc(N(C)C)ccc2O[C@H]1CN(C)CC1CCCCC1	101.8*	5.3	8.4	-22.3	-98.8	-16.1	-4.0
CC(C)CC#Cc1ccc([C@@H]2[C@H]3CN(C(=O)Nc4ccccc4)CCCCN3[C@H]2CO)cc1	48.4	-13.2	56.7	·	·	·	·
CCC(=O)N1CCC2(CC1)CN[C@@H](CO)c1c2c2ccc(OC)cc2n1C	·	-56.2	4.8	·	·	·	·
O=C(CN1CCOCC1)N[C@H]1CC[C@@H](CCNC(=O)C2CCCC2)O[C@@H]1CO	·	-3.8	-5.3	·	·	·	·
Cc1ccccc1-c1ccc2c(c1)O[C@H](CN(C)Cc1ccncc1)[C@@H](C)CN([C@@H](C)CO)S2(=O)=O	96.8*	?	5.7	99.2*	98.5*	40.8*	104.8*
Cc1ccc(S(=O)(=O)N(C)C[C@@H]2OCCCC[C@@H](C)Oc3ccc(NC(=O)C4CCCCC4)cc3C(=O)N([C@@H](C)CO)C[C@@H]2C)cc1	71.3	-78.7	·	·	·	·	·
CN(C)CCCNC(=O)C[C@H]1CC[C@H]2[C@@H](COc3ccc(NC(=O)c4ccccc4F)cc3C(=O)N2C)O1	21.1	10.5	-1.1	·	·	·	·
COc1ccc2c3c([nH]c2c1)[C@@H](CO)N(C(=O)c1ccccn1)CC31CN(C(=O)C2CC2)C1	·	3.2	3.7	·	·	·	·
C[C@@H]1CN([C@@H](C)CO)C(=O)c2cccc(NC(=O)Nc3ccc(F)cc3)c2O[C@@H]1CN(C)C(=O)Nc1ccc(C(F)(F)F)cc1	?	-76.2	9.5	111.4*	4.9	24.1	40.3*
Cc1noc(C)c1S(=O)(=O)N(C)C[C@H]1OCCCC[C@H](C)Oc2ccc(NC(=O)C3CCCCC3)cc2C(=O)N([C@H](C)CO)C[C@H]1C	32.2	-58.7	3.3	·	·	·	·
C[C@@H]1CN([C@H](C)CO)S(=O)(=O)c2ccc(C#Cc3ccc(F)cc3)cc2O[C@H]1CN(C)S(C)(=O)=O	96.9*	-72.4	5.2	98.2*	38.5	?	55.0*
SMILES	T cruzi growth-1	Pf Dd2 growth	C diff HTS	T cruzi growth-2	T cruzi growth-3	3T3 cytotox	3T3 cytotox 2
COc1ccc(NC(=O)Nc2ccc3c(c2)C(=O)N([C@@H](C)CO)C[C@H](C)[C@@H](CN(C)Cc2ccccc2)OCCCC[C@H](C)O3)cc1	102.8*	-45.0	-6.3	103.9*	81.2	-7.5	102.2*
O=C(Nc1ccccc1F)N1CCCCN2[C@H](CO)[C@H](c3ccc(-c4cccnc4)cc3)[C@@H]2C1	113.0*	29.8	-7.9	104.8*	28.9	-3.4	10.7
C[C@H](CO)N1C[C@H](C)[C@H](CN(C)S(=O)(=O)c2ccc(Cl)cc2)Oc2ccc(NC(=O)CCCCCC(=O)Nc3ccccc3N)cc2C1=O	·	-74.4	-22.1	·	·	·	·
C[C@H](CO)N1C[C@H](C)[C@H](CN(C)C(=O)Nc2ccc(C(F)(F)F)cc2)OCCCC[C@H](C)Oc2ccc(NC(=O)Nc3cccc4ccccc34)cc2C1=O	11.5	30.5	-12.7	·	·	·	·
COc1ccc(S(=O)(=O)Nc2ccc3c(c2)C(=O)N([C@@H](C)CO)C[C@@H](C)[C@H](CN(C)C(=O)Nc2cccc4ccccc24)OCCCC[C@@H](C)O3)cc1	90.6	-32.8	·	·	·	·	·
C[C@H](CO)N1C[C@H](C)[C@H](CN(C)C(=O)[C@H](Cc2ccccc2)N(C)C)OCc2ccccc2-c2c(n(C)c3ccccc23)C1=O	?	-17.5	6.3	88.2	35.0	15.9	?
C[C@@H]1CN([C@@H](C)CO)C(=O)c2cccc(NC(=O)Nc3ccc(C(F)(F)F)cc3)c2O[C@@H]1CN(C)C(=O)Nc1ccc(F)cc1	74.4	-48.8	66.7	·	·	·	·
CNC[C@H]1[C@@H](c2ccccc2)[C@@H](CO)N1C(=O)Nc1cccc(OC)c1	32.6	-7.0	3.1	·	·	·	·
COc1ccccc1NC(=O)N1CCCCN2[C@H](CO)[C@@H](c3ccc(-c4cccc(F)c4)cc3)[C@@H]2C1	110.8	-50.1	14.6	·	·	·	·
